# Measurements as given in article PMC5540273 (PLoS ONE, 2017).
# pKd: −log10 of the molar value.
# Tests used:
# DCAMKL3 = tested on: T1, DCAMKL3
# T1 construct: gene DCLK3
# DRAK2 = tested on: T2, DRAK2
# T2 construct: gene STK17B
# ERK2 = tested on: T3, ERK2
# T3 construct: gene MAPK1
# ERK3 = tested on: T4, ERK3
# T4 construct: gene MAPK6
# ERK4 = tested on: T5, ERK4
# T5 construct: gene MAPK4
# 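Further: kd values determined as follow-up on hits from a single-replicate KINOMEscan panel screen.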
smiles,measurement,setting,value
CC[C@@H]1CO[C@H](C(=O)Nc2ccccc2)CN1c1cc(-c2ccc3c(N)n[nH]c3c2)nc(NC)n1 [GSK2376236],pKd,DCAMKL3,6.24
CNc1nc(-c2ccc3c(N)n[nH]c3c2)cc(N2C[C@@H](C(=O)Nc3ccccc3)CC[C@H]2C)n1 [GSK2298859],pKd,DRAK2,7.08
COc1ccc(Nc2nccc(N3CCC(NC(=O)C(C)c4ccc(Cl)cc4)CC3)n2)cc1 (stereo not drawn) [GSK1379812],pKd,DYRK1A,< 5.00
CNc1cc(-c2ccc3c(N)n[nH]c3c2)nc(N)n1 [GSK2224810],pKd,DYRK2,7.48
Cn1cncc1-c1cc2c(Nc3ccc(OCc4ccccc4)cc3)ncnc2cn1 [GW281179],pKd,EGFR,8.00
Cc1ccc(NC(=O)c2ccc(Cl)cc2)cc1-c1ccc(C(=O)Nc2ccncc2)cc1 [GSK1398467],pKd,EPHA3,< 5.00
Cc1ccc(-c2nc(Nc3ccncc3)c3ccccc3n2)s1 [GSK189015],pKd,EPHA5,< 5.00
same,pKd,ERK2,< 5.00
CS(=O)(=O)CCNCc1nc(-c2ccc3ncnc(Nc4ccc5c(cnn5Cc5ccccc5)c4)c3c2)cs1.Cl.Cl [GW569716],pKd,ERBB3,7.16
same,pKd,ERBB4,8.09
CS(=O)(=O)CCNCc1nc(-c2ccc3ncnc(Nc4ccc(OCc5ccccc5)c(Cl)c4)c3c2)cs1.Cl [GW582764],pKd,ERBB4,7.16
CC(=O)c1c(C)c2cnc(Nc3ccc(N4CCNCC4)cn3)nc2n(C2CCCC2)c1=O,pKd,ERK3,< 5.00
CCn1c(-c2c(N)noc2C)nc2cnccc21 [SB-737856],pKd,ERK3,< 5.00
Cc1nccc(-c2c(-c3ccc(F)cc3)ncn2CCCN2CCOCC2)n1.Cl [SB-282975],pKd,ERK4,< 5.00
Cc1c(Cn2c3ccccc3n3c(=O)cc(N4CCOCC4)nc23)cccc1C(F)(F)F [GSK2306394],pKd,ERK4,< 5.00
Cn1cnc2c(N)ncnc21 [SKF-97623],pKd,FLT3-autoinhibited,< 5.00
O=C(Nc1n[nH]c2nc(-c3cccs3)c(Br)cc12)C1CC1 [SB-735297],pKd,FLT3,6.82
CS(=O)(=O)Cc1ccc(Nc2nccc(-c3c(-c4cccc(NC(=O)C5CCCCC5)c4)nn4ncccc34)n2)cc1 [GSK350559],pKd,FLT3,7.13
